Results from the supplement of paper PMC7156485.
“And” between values parts separate entries of the source, which are not always exact repeats. Equal values may be shown once. ± gives the standard deviation of the averaged measurements.

Legend:
Settings in all cases: concentration: 10 µM; 24 h
HCC1569 [1] = test: cell number relative to DMSO (% of DMSO); higher = more cells (less growth inhibition / toxicity)
Summary of the method: (§1)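 After 24 h at 37 °C with compounds at 10 µM, in triplicate, HCC1569 and TDF cells were fixed with 3.7% formaldehyde. Immunostaining used a rabbit anti-H1.0 antibody and an AlexaFluor 647 secondary, with DAPI, and six fields per well were imaged at ×10. H1.0 nuclear intensity or cell number is presented as percent of the plate control, from the median of replicates, with HCC1569 values smoothed for positional effects.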

TDF [2] = test: as above
Summary of the method: as §1

TDF [3] = test: H1.0 immunofluorescence intensity relative to DMSO (% of DMSO); higher = stronger H1.0 induction, active = 120 or more
Summary of the method: as §1

HCC1569 [4] = test: H1.0 immunofluorescence intensity relative to DMSO (% of DMSO); higher = stronger H1.0 induction, active = 140 or more
Summary of the method: as §1
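Wherever H1.0 immunofluorescence intensity relative to DMSO is given: TDF is a line of transformed human dermal fibroblasts of mesenchymal origin.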
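Wherever cell number relative to DMSO is given: TDF denotes transformed human dermal fibroblasts of mesenchymal origin.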

N#CC(=C1Nc2ccccc2S1)c1ccnc(NCCc2cccnc2)n1 [JNK Inhibitor V]
cell number (HCC1569 [1]): 73.6
cell number (TDF [2]): 87.4
H1.0 immunofluorescence intensity (TDF [3]): 108 (inactive)
H1.0 immunofluorescence intensity (HCC1569 [4]): 123 (inactive)

C[N+]1(CCCCC[N+]2(C)CCCC2)CCCC1.O=C([O-])C(O)C(O)C(=O)O.O=C([O-])C(O)C(O)C(=O)O [Pentolinium di[L(+)-tartrate]]
cell number (HCC1569 [1]): 103
cell number (TDF [2]): 110
H1.0 immunofluorescence intensity (TDF [3]): 92.6 (inactive)
H1.0 immunofluorescence intensity (HCC1569 [4]): 101 (inactive)

Cc1ccc(F)c(NC(=O)Nc2ccc(-c3cccc4[nH]nc(N)c34)cc2)c1
cell number (HCC1569 [1]): 92.4
cell number (TDF [2]): 90.1
H1.0 immunofluorescence intensity (TDF [3]): 101 (inactive)
H1.0 immunofluorescence intensity (HCC1569 [4]): 101 (inactive)

COc1ccc2[nH]c(S(=O)Cc3ncc(C)c(OC)c3C)nc2n1 (stereo unspecified) [Tenatoprazole]
cell number (HCC1569 [1]): 103
cell number (TDF [2]): 104
H1.0 immunofluorescence intensity (TDF [3]): 106 (inactive)
H1.0 immunofluorescence intensity (HCC1569 [4]): 100 (inactive)

CC(=O)SC1CC2=CC(=O)CCC2(C)C2CCC3(C)C(CCC34CCC(=O)O4)C12 (stereo unspecified) [Spironolactone]
cell number (HCC1569 [1]): 99.1 ± 3.8
cell number (TDF [2]): 105 ± 7.3
H1.0 immunofluorescence intensity (TDF [3]): 92.2 (inactive)
H1.0 immunofluorescence intensity (HCC1569 [4]): 104 (inactive)

CCCCS(=N)(=O)CCC(N)C(=O)O (stereo unspecified) [Buthionine sulfoximine]
cell number (HCC1569 [1]): 95.9
cell number (TDF [2]): 116
H1.0 immunofluorescence intensity (TDF [3]): 89.1 (inactive)
H1.0 immunofluorescence intensity (HCC1569 [4]): 92.6 (inactive)

Cn1c(=O)c(-c2c(Cl)cccc2Cl)cc2cnc(Nc3ccc(N4CCOCC4)cc3)nc21
cell number (HCC1569 [1]): 52.7
cell number (TDF [2]): 21.9
H1.0 immunofluorescence intensity (TDF [3]): 154 (active)
H1.0 immunofluorescence intensity (HCC1569 [4]): 88.3 (inactive)

NS(=O)(=O)c1cc2c(cc1Cl)NC(C(Cl)Cl)NS2(=O)=O (stereo unspecified) [Trichloromethiazide]
cell number (HCC1569 [1]): 106
cell number (TDF [2]): 105
H1.0 immunofluorescence intensity (TDF [3]): 93.9 (inactive)
H1.0 immunofluorescence intensity (HCC1569 [4]): 110 (inactive)

CC12C=CC(=O)C=C1CCC1C2=CCC2(C)C(C(=O)CN3CCN(c4cc(N5CCCC5)nc(N5CCCC5)n4)CC3)CCC12.O=C(O)C=CC(=O)O (stereo unspecified)
cell number (HCC1569 [1]): 91.7 and 96.8
cell number (TDF [2]): 93.4 and 95.2
H1.0 immunofluorescence intensity (TDF [3]): 95.3 (inactive) and 98.1 (inactive)
H1.0 immunofluorescence intensity (HCC1569 [4]): 98 (inactive) and 96.5 (inactive)

CC(C)(CN1C(=O)C(Cl)=C(Cl)C1=O)CN1C(=O)C(Cl)=C(Cl)C1=O
cell number (HCC1569 [1]): 86.4
cell number (TDF [2]): 101
H1.0 immunofluorescence intensity (TDF [3]): 89.8 (inactive)
H1.0 immunofluorescence intensity (HCC1569 [4]): 124 (inactive)

CCCCCC=CC=C1C(=O)C=CC1CC=CCCCC(=O)O (stereo unspecified) [15d-Prostaglandin J2]
cell number (HCC1569 [1]): 98.9
cell number (TDF [2]): 102
H1.0 immunofluorescence intensity (TDF [3]): 97.5 (inactive)
H1.0 immunofluorescence intensity (HCC1569 [4]): 104 (inactive)

CC(C)c1ccc(C(=O)N=C(N)N)cc1S(C)(=O)=O [N''-[4-isopropyl-3-(methylsulfonyl)benzoyl]guanidine]
cell number (HCC1569 [1]): 101
cell number (TDF [2]): 93.4
H1.0 immunofluorescence intensity (TDF [3]): 99.1 (inactive)
H1.0 immunofluorescence intensity (HCC1569 [4]): 100 (inactive)

CC1(C)SC2C(NC(=O)COc3ccccc3)C(=O)N2C1C(=O)[O-] (stereo unspecified) [Pencillin V]
cell number (HCC1569 [1]): 100
cell number (TDF [2]): 101
H1.0 immunofluorescence intensity (TDF [3]): 87.4 (inactive)
H1.0 immunofluorescence intensity (HCC1569 [4]): 112 (inactive)

COc1ccccc1N1CCN(CCCCNS(=O)(=O)c2cccc3c(N(C)C)cccc23)CC1.O=C(O)C=CC(=O)O [Cortexolone maleate]
cell number (HCC1569 [1]): 85.1
cell number (TDF [2]): 99.8
H1.0 immunofluorescence intensity (TDF [3]): 117 (inactive)
H1.0 immunofluorescence intensity (HCC1569 [4]): 131 (inactive)

CCCCCCN(CCCCCC)C(=O)Cc1c(-c2ccc(F)cc2)[nH]c2ccccc12 [N,N-Dihexyl-2-(4-fluorophenyl)indole-3-acetamide]
cell number (HCC1569 [1]): 95.6
cell number (TDF [2]): 102
H1.0 immunofluorescence intensity (TDF [3]): 93.3 (inactive)
H1.0 immunofluorescence intensity (HCC1569 [4]): 94.3 (inactive)

NC(=O)c1ncn(C2OC(CO)C(O)C2O)n1 (stereo unspecified) [Ribavirin]
cell number (HCC1569 [1]): 97.5 ± 3
cell number (TDF [2]): 105 ± 3.3
H1.0 immunofluorescence intensity (TDF [3]): 94.5 (inactive)
H1.0 immunofluorescence intensity (HCC1569 [4]): 112 (inactive)

Brc1c(NC2=NCCN2)ccc2nccnc12
cell number (HCC1569 [1]): 103
cell number (TDF [2]): 102
H1.0 immunofluorescence intensity (TDF [3]): 90.2 (inactive)
H1.0 immunofluorescence intensity (HCC1569 [4]): 96.8 (inactive)

Cc1cc(C(C)(C)C)c(O)c(C)c1CC1=NCCN1.Cl [Oxymetazoline.HCl]
cell number (HCC1569 [1]): 102
cell number (TDF [2]): 97.8
H1.0 immunofluorescence intensity (TDF [3]): 98.5 (inactive)
H1.0 immunofluorescence intensity (HCC1569 [4]): 98.2 (inactive)

COc1ccc(S(=O)(=O)Nc2cc(Cl)cc(Cl)c2OC)cc1N1CCNCC1.Cl
cell number (HCC1569 [1]): 100
cell number (TDF [2]): 100
H1.0 immunofluorescence intensity (TDF [3]): 93.4 (inactive)
H1.0 immunofluorescence intensity (HCC1569 [4]): 99.9 (inactive)

CC(CN(C)C)CN1c2ccccc2CCc2ccccc21.O=C(O)C=CC(=O)O (stereo unspecified) [Trimipramine maleate]
cell number (HCC1569 [1]): 106
cell number (TDF [2]): 106
H1.0 immunofluorescence intensity (TDF [3]): 102 (inactive)
H1.0 immunofluorescence intensity (HCC1569 [4]): 109 (inactive)

O=C1CCC(c2ccc(-n3ccnc3)cc2)=NN1 [Imazodan]
cell number (HCC1569 [1]): 95.5
cell number (TDF [2]): 93.8
H1.0 immunofluorescence intensity (TDF [3]): 103 (inactive)
H1.0 immunofluorescence intensity (HCC1569 [4]): 118 (inactive)

O=c1cc(N2CCOCC2)oc2c(-c3ccccc3)cccc12
cell number (HCC1569 [1]): 83.3
cell number (TDF [2]): 102
H1.0 immunofluorescence intensity (TDF [3]): 88 (inactive)
H1.0 immunofluorescence intensity (HCC1569 [4]): 155 (active)

CCN(CC)CCCC(C)Nc1ccnc2cc(Cl)ccc12.O=P(O)(O)O.O=P(O)(O)O (stereo unspecified) [Chloroquine diphosphate]
cell number (HCC1569 [1]): 98.3
cell number (TDF [2]): 106
H1.0 immunofluorescence intensity (TDF [3]): 94.7 (inactive)
H1.0 immunofluorescence intensity (HCC1569 [4]): 94.1 (inactive)

CC1=C(C(=O)O)N2C(=O)C(NC(=O)C(N)c3ccccc3)C2SC1 (stereo unspecified) [Cephalexin hydrate]
cell number (HCC1569 [1]): 104
cell number (TDF [2]): 111
H1.0 immunofluorescence intensity (TDF [3]): 102 (inactive)
H1.0 immunofluorescence intensity (HCC1569 [4]): 96.5 (inactive)
